Screening data (PubChem BioAssay)
HIF-2a inh = HIF-2a inhibition; 786-0 RCC cells HIF-2a reporter, luciferase luminescence, overnight; inhibition, % at 18.8 µM; 360,000 tested, 0.72% active; AID 624352;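 active = inhibition of the luminescence signal of 40% or more relative to plate controls, in a single-dose primary screen at 18.75 µM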
MITF TRPM1 inh = inhibitors of MITF-driven TRPM1 promoter in melanoma cells | inhibition, % at 12.5 µM | 330,000 tested, 0.83% active | SK-MEL-5 TRPM1 promoter luciferase, 24 h | AID 488899;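 active = mean inhibition across replicates of 60% or more, whatever share of single replicates reaches that level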
KKLEB tox = reduces viability of KKLEB cystic fibrosis airway cells; activity change (cytotoxicity), % at 5 µM; AID 602141; 360,000 tested, 0.36% active; KKLEB CF airway cells viability, ATPlite luminescence, overnight; hits give low values; cells stimulated with P. aeruginosa culture filtrate;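 active = corrected activity change at or below -50% at 5 µM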
Shn3 3UTR inh = Schnurri-3 reporter inhibition in Clone20 osteoblasts | inhibition, % at 12.5 µM | 360,000 tested, 0.52% active | Clone20 osteoblast Shn3 3'UTR firefly luciferase, 24 h;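 active = mean inhibition of at least 75% with every replicate also reaching 75%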;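 also: 0% = median of neutral control wells and 100% = pilot-screen positive control compound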
CF NFkB block = blocks PAF-induced NF-kB reporter in cystic fibrosis cells; KKLEB NF-kB-GFP reporter, GFP fluorescence overnight; 360,000 tested, 0.86% active; inhibition, % at 5 µM;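 active = at least 50% inhibition at 5 µM, scaled per plate between neutral and stimulator controls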;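 also: PAF is a Pseudomonas aeruginosa culture filtrate used as stimulus; plate controls were PAF-stimulated DMSO wells for no effect and unstimulated DMSO wells for full effect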
Peg3 promoter = Peg3 promoter activity inhibition; 360,000 tested, 1.7% active; HeLa PEG-Prom luciferase reporter, luminescence, overnight; inhibition, % at 20 µM;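 active = inhibition of at least 50% at 20 µM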
CF NFkB conf = confirmation of cystic fibrosis induced NF-kB inhibitors; inhibition, % at 5 µM; shares compounds with CF NFkB block; KKLEB CF airway cells, PAF-induced NF-kB-GFP fluorescence, overnight; 1,300 tested, 64% active; in the data active = inhibition above about 40%;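 also: stimulus PAF is a Pseudomonas aeruginosa filtrate and not platelet activating factor; plate controls were DMSO wells with stimulus for no effect and unstimulated DMSO wells for full effect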
Starred values were filed as active, the others as inactive; / = no result given. This is a sample that favours compounds with a hit; in the whole collection about 2.8% have one here.

SMILES	HIF-2a inh	MITF TRPM1 inh	KKLEB tox	Shn3 3UTR inh	CF NFkB block	Peg3 promoter	CF NFkB conf
Cc1ccnc(NC(=O)c2ccc([N+](=O)[O-])o2)c1	-138	13	3	-43	51*	-66	20
O=C(Nc1ccc2c(c1)OCO2)c1cc(-c2ccc(O)cc2)on1	-205	-73	-41	-5	52*	-165	3
OC(Cc1ccccc1Br)c1ncc(-c2cccc(C(F)(F)F)c2)[nH]1 (stereo not drawn)	-8	/	-9	10	18	41	/
COc1ccc(Nc2cccc3ccccc23)cc1	-115	-1	-22	-14	76*	-11	-4
COc1cccc(NC(=O)C(c2ccccc2)N2CCN(CC(=O)N3CCOCC3)CC2)c1 (stereo not drawn)	-25	13	13	-38	7	-4	/
COc1cccc(NC(=O)C(=O)NCCC2CCCCN2S(=O)(=O)c2cccs2)c1 (stereo not drawn)	-202	-94	-3	-119	-6	-176	/
Cc1ccc(CNC(=O)[C@H](C)NC(=O)C2CCN(C(=O)[C@@H]3CCCN3C(=O)OC(C)(C)C)CC2)cc1	3	0	5	6	-56	-15	/
COC(=O)Nc1sc2c(c1C(=O)NC1CC1)CCCCCC2	11	-4	2	-1	1	10	/
COc1cccc(N2CCN(c3c(C#N)c(C(F)(F)F)nn3C)CC2)c1	20	-17	-4	24	52*	-4	61*
CCOc1ccc(NC(=O)CN(C)C(=O)c2sc3ccccc3c2Cl)cc1OCC	4	14	3	14	2	8	/
Cc1cccc(C)c1NC(=O)C(C1CC1)n1c(-c2ccc(-c3ccccc3)cc2)nc2ccccc21 (stereo not drawn)	-7	/	/	/	/	/	/
COc1cccc(/C=C2\SC(=S)N(CCCC(=O)Nc3ccc(C(=O)O)cc3)C2=O)c1	-25	-6	-3	-6	-4	-9	/
CCc1ccc(NC(=O)C(C)Sc2nnc(CN3CCCC3)o2)cc1 (stereo not drawn)	7	-3	-11	-3	18	-7	/
c1ccc2c(c1)Nc1ccncc1S2	25	-7	-4	-4	52*	0	77*
O=C(/C=C/Nc1ccc(Br)cn1)c1cccc(OC(F)F)c1	-315	-87	3	-73	-24	-354	/
CC(=O)Oc1c(Br)cc(N(C(C)=O)S(=O)(=O)c2ccccc2)c2ccccc12	-3	32	-41	0	88*	-8	74*
NS(=O)(=O)c1ccc(NC(=S)Nc2ccn(Cc3cccc4ccccc34)n2)cc1	18	30	-11	5	32	11	/
CC(=O)Oc1ccccc1Cn1c(C)c(C(=O)N(C)Cc2ccc(F)cc2)sc1=O	9	/	-14	54	9	10	/
CC1CC2C3CCC4=CC(=O)C=CC4(C)[C@@]3(Cl)C(O)CC2(C)C1(O)C(=O)CO (stereo partly drawn)	13	-15	13	-12	66*	-5	16
Oc1cc(NCc2ccc(F)cc2)cc2cccnc12	1	56	25	52	51*	8	39
Cc1ccc(Cl)cc1-c1cc(C(=O)NCc2cc(C(F)(F)F)cc(C(F)(F)F)c2)[nH]n1	-29	/	-31	-9	59*	40	63*
c1ccc2c(-c3cncc4ccccc34)cncc2c1	35	-3	-32	23	76*	20	43*
O=C1C(=Cc2ccccc2[N+](=O)[O-])Cc2ccccc21	31	/	-48	1	89*	100*	85*
CC(=O)NC(CC(C)C)C(=O)NC(Cc1ccccc1)C(=O)CCl (stereo not drawn)	-9	52	-21	-10	52*	32	56*
Cc1cccc(-n2c(SCc3ccc([N+](=O)[O-])cc3)nnc2-c2c[nH]c3ccccc23)c1	18	10	-40	40	51*	20	21
COc1ccc(C(=O)Nc2ccc(O)c3c(=O)cc(-c4cccc(Cl)c4)oc23)cc1	-46	8	-33	-1	50*	-57	2
CC1C(=O)N2CCCc3cc(S(=O)(=O)NCc4ccccc4Cl)cc1c32 (stereo not drawn)	8	-10	5	2	4	-10	/
CCc1[nH]nc2c1C(c1ccsc1)C(C#N)=C(N)O2 (stereo not drawn)	30	10	2	-11	-6	4	/
